In all, about 370,000 compounds went through this assay and about 4,800 (1.3%) were called active. The sample as a whole holds a higher share of actives than the screen did. Unmarked numbers belong to inactive results.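 Rule for the calls: active = inhibition above about 21% made by adding two undisclosed values (limit read from the data); inactive = the rest.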
Target: Protein arginine N-methyltransferase 1 (Homo sapiens) (UniProt Q99873)
Test: human PRMT1 activity-probe blockers – biochemical, fluorescence polarization, primary screen (AID 652257)
Details: recombinant PRMT1, activity-based probe fluorescence polarization; at 2.79 µM; hits give high values

Protein arginine N-methyltransferase 1 (Homo sapiens), sequence (Q99873 whole entry, looked up): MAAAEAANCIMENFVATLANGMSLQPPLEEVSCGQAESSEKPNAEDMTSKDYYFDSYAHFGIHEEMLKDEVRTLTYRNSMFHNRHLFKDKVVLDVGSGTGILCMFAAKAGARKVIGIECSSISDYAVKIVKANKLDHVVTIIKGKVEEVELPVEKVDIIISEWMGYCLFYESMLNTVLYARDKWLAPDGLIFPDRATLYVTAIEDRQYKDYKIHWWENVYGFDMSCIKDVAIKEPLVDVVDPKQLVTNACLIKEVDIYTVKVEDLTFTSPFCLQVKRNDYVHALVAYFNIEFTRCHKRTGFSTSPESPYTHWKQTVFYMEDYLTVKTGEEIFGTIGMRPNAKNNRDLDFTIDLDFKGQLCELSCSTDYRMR

Row | Compound | inhibition
1 | COc1ccc(C(=O)CSc2nnc(-c3cnccn3)n2-c2ccc(C)cc2)cc1 | -1.24%
2 | CCOc1ccc(CCNC(=O)COC(=O)C2CCN(c3ccc(C(F)(F)F)cn3)CC2)cc1OCC | -0.97%
3 | Cc1cccc(C)c1NC(=O)C(Cl)C(=O)c1ccccc1 (centres undefined) | 32% (active)
4 | CSc1ncnc2c1ncn2CC(=O)C1CCC2C3CCC4=CC(=O)CCC4(C)C3CCC12C (centres undefined) | 0.25%
5 | COc1cccc(N2C(=O)CC(N3CCN(S(=O)(=O)c4ccccc4)CC3)C2=O)c1 (centres undefined) | 4.31%
6 | Cc1c(NS(=O)(=O)c2cc(C(=O)NCCc3ccc(F)cc3)cc(Cl)c2Cl)c(=O)n(-c2ccccc2)n1C | -3.45%
7 | CCC(=O)Nc1ccc2c(c1)C(=O)N(C)[C@H]1CC[C@H](CC(=O)NCCOC)O[C@@H]1CO2 | 5.57%
8 | COc1ccc(C(=O)OCCN(C)C2CN(Cc3cn(Cc4cccc(C)c4)nn3)S(=O)(=O)C2)cc1OC (centres undefined) | -3.17%
9 | C=CCn1c(SCC(N)=O)nnc1-c1ccccc1OC | 5.94%
10 | COc1cc(NC(=O)C2CCCN(S(=O)(=O)c3ccc(C(C)(C)C)cc3)C2)cc(OC)c1 (centres undefined) | -5.91%
11 | Cc1sc2nc(CSCC(=O)Nc3c(Cl)cccc3Cl)[nH]c(=O)c2c1C | 13.1%
12 | Cc1ccc(NC2(C#N)C(=O)Nc3ccccc32)cc1 (centres undefined) | -2.14%
13 | CCC(c1nnnn1Cc1ccco1)N(CCc1ccccc1)Cc1cc2ccc(OC)cc2[nH]c1=O (centres undefined) | 44.2% (active)
14 | CCCn1nnnc1NCc1ccc(CC)cc1 | 1.58%
15 | CN(C)S(=O)(=O)c1ccc(NC(=O)COC(=O)c2n[nH]c3ccccc23)cc1 | -3.56%
16 | O=C(NC(=S)Nc1cccc(-c2ccc(CO)o2)c1)c1cccs1 | 21.4% (active)
17 | Cc1ccc(NC(=O)Cn2sc3ccccc3c2=O)cc1 | 91.8% (active)
18 | NC(=O)C[C@@H]1NC(=O)CNC(=O)c2cc([N+](=O)[O-])cc(I)c2NCCC(C(N)=O)NC1=O (some centres undefined) | -3.5%
19 | Clc1ccc(C(Cn2ccnc2)OCc2ccsc2Cl)c(Cl)c1 (centres undefined) | 1.55%
20 | CCc1n[nH]c(=S)n1/N=C/c1c[nH]c2ccc(Br)cc12 | 29.8% (active)

Row | Compound | inhibition
21 | Nc1scc[n+]1Cc1cccc2cccnc12 | -6.71%
22 | CC(C)CNC(=O)OCc1cn(Cc2ccc(F)cc2)nn1 | -6.07%
23 | Cc1ccnc(SC2CC(=O)N(c3ccccc3)C2=O)n1 (centres undefined) | 8.05%
24 | CC1=CC(C)(C)NC(=S)N1c1ccccc1 | 3.18%
25 | O=C(OC12CCCN(C1)/C(=C/c1cccnc1)C2)C1CCCC1 (centres undefined) | 0.1%
26 | O=C(CSc1nncs1)NC1CCCc2ccccc21 (centres undefined) | 2.99%
27 | O=C(CSc1cccc[n+]1[O-])NCCCc1ccccc1 | -1.06%
28 | CCOC(=O)[C@]12CCCC3=C1N(CCC3)C(=O)[C@@H](CC(=O)N1CCSCC1)C2 | -9.78%
29 | Cc1ccc(C(=O)OCC(=O)NC2CCCCCCC2)cc1C | -2.13%
30 | O=C(CCS(=O)(=O)c1ccccc1)Nc1ccc(Cl)c(Cl)c1 | 1.21%
31 | O=C1Nc2ccccc2C1=NN=Cc1ccco1 | -4.47%
32 | COC(=O)c1cc(C(=O)OC)cc(N2C(=O)CC(N3CCN(c4ccccc4)CC3)C2=O)c1 (centres undefined) | 3.3%
33 | COc1ccc(C(=O)C(C)OC(=O)c2cccc(S(=O)(=O)Nc3c(C)n(C)n(-c4ccccc4)c3=O)c2)cc1 (centres undefined) | -2.91%
34 | CCOc1cc(/C=N/n2cnnc2)c(Br)cc1O | 4.53%
35 | CN1C[C@]2(C=C3CCCCC3n3c(=O)n(-c4ccccc4)c(=O)n32)N=C1NC(=O)c1ccccc1 (some centres undefined) | 1.11%
36 | CSc1ccc(/C=N/N2CCN(Cc3ccccc3Cl)CC2)cc1 | 1.95%
37 | CCN(CC)S(=O)(=O)c1cccc(NC(=O)c2ccc(S(=O)(=O)N3CCCC3)cc2)c1 | 2.8%
38 | COc1ccc(N(CC(=O)N2CCOCC2)S(=O)(=O)c2ccccc2)cc1Cl | 3.25%
39 | CCOC(=O)C(Sc1ncc(C#N)c(N)n1)C(C)C (centres undefined) | 33.5% (active)
40 | Cc1nn(-c2ncccn2)c2c1C(=O)CC(C)(C)C2Br (centres undefined) | -1.26%

Row | Compound | inhibition
41 | Cc1cccc(OCCCC(=O)Nc2ccc(S(=O)(=O)N3CCCC3)cc2)c1 | 0.23%
42 | CCOC(=O)c1ccn(-c2nc(-c3ccco3)cc(C(F)(F)F)n2)n1 | 3.19%
43 | CCOc1ccc(NC(=O)CSc2nc3c(c(=O)n2-c2ccccc2OC)SCC3)cc1 | 5.66%
44 | Cc1ccc(-n2c(COc3ccccc3)nnc2SCC(=O)Nc2ccc3c(c2)OCCO3)cc1 | 1.77%
45 | COc1ccc(NC(=O)C(C)SCc2ccccc2)cc1 (centres undefined) | 1.07%
46 | O=C1CCCCC1Sc1ccc(Cl)cc1[N+](=O)[O-] (centres undefined) | 48.8% (active)
47 | CCCC[C@H]1C2CC(OC(=O)NCc3ccccc3)C(C2)[C@H]2CCCCN21 (some centres undefined) | 1.74%
48 | CC(=O)N1CCOc2ccc(S(=O)(=O)N3CCC(C(=O)Nc4ccccc4F)CC3)cc21 | -0.05%
49 | COC(=O)[C@]12C[C@H](CC(=O)NCCc3ccccc3OC)C(=O)N(Cc3ccco3)C1=C[C@H](C(C)C)O[C@@H]2C1CC1 | -1.39%
50 | O=C(COC(=O)Cn1cnc2ccccc21)Nc1cccc2c1C(=O)c1ccccc1C2=O | 26.1% (active)
51 | Cc1ccc(SC(CC(=O)c2ccc(C(C)(C)C)cc2)C(=O)O)cc1 (centres undefined) | 75.6% (active)
52 | CN(C)[C@@H]1C(=O)C(C(N)=O)=C(O)[C@@]2(O)C(=O)C3=C(O)c4c(O)ccc(Cl)c4[C@@H](O)[C@H]3C[C@@H]12 | 32% (active)
53 | O=C(Cn1c(N2CCN(C/C=C/c3ccccc3)CC2)nc2ccccc21)c1ccccc1 | 0.25%
54 | CCc1c(-c2ccccc2OC)ncn1CCc1ccccc1OC | -6.39%
55 | Cc1cc(C(=O)Nc2ccc(C)c(S(=O)(=O)N3CCOCC3)c2)c2ccccc2n1 | 0.88%
56 | O=C(Nc1cc(F)cc(F)c1)OC1CCC12CCC(c1ccccc1)CC2 (centres undefined) | -0.51%
57 | COc1ccccc1NC(=O)c1cc(Cl)nnc1Cl | 0.83%
58 | COc1ccc(CCN2C(=O)CC(N3CCC(C(N)=O)CC3)C2=O)cc1OC (centres undefined) | 39.3% (active)
59 | COc1ccc(Cl)cc1-n1c(=S)sc2c(=O)n(-c3ccc(F)cc3)c(SCC(=O)O)nc21 | 4.71%
